Screens deposited in PubChem by The Scripps Research Institute Molecular Screening Center.
Rows were chosen to be rich in hits. Some 4.8% of all compounds tested hit in one or more screens of this group.
hcDAF-12 act: activators of H. contortus DAF-12 nuclear receptor. activation, % at 6.8 µM. AID 652067. HEK293 hcDAF-12 lit1-tk-luc reporter, luminescence; 0% DMSO, 100% Δ7-dafachronic acid. 1.4% of 370,000 active;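 active = activation above the mean of all tested compounds plus 3 SD, cut at about 5.5% in these data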
DAX1 inh-1: NR0B1 (DAX1) inhibition | P51843 | HEK293 Gal4-DAX1 luciferase reporter, luminescence | inhibition, % at 6.75 µM | 0.99% of 340,000 active | AID 504766;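 active = inhibition above the mean over all tested compounds plus 3 SD, cut at about 4.2% in these data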;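 also: inhibition shows as a rise in luminescence from relieved DAX1 repression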
Target sequence (P51843 207-470 limits assumed): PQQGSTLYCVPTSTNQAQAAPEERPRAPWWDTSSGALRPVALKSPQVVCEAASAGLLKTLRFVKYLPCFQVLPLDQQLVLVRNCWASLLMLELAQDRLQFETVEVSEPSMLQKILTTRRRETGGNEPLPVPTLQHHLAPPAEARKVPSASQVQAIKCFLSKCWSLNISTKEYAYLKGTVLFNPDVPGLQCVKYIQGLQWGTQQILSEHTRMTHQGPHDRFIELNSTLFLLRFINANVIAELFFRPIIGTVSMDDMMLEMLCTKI
SMARCA2 act: increases SMARCA2 function in MMTV reporter cells; AID 652017; 1% of 370,000 active; MG213 cells, MMTV-luciferase reporter, dexamethasone, overnight; activation, % at 9.1 µM; in the data active = activation above about 7.8%
hgDAF-12 ag: hgDAF-12 agonism, primary luciferase screen | HEK293 GAL4-hgDAF12 UAS-luciferase reporter, agonist luminescence; normalized to butyrate control | activation, % at 6.8 µM | 1.8% of 370,000 active | AID 687014;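 active = activation above a cutoff set at the mean of all screened compounds plus 3 SD, cut at about 10% in these data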
DAX1 inh-2: inhibitors of DAX1 repression of SF-1 activated StAR promoter | 1.1% of 370,000 active | inhibition, % at 6.8 µM | HEK293T StAR-luciferase reporter, SF-1/DAX-1 repression relief;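 active = inhibition above the mean over all tested compounds plus 3 SD, cut at about 3.6% in these data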;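 also: higher inhibition means more luminescence from relief of DAX-1 repression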
ssDAF-12 act: activators of S. stercoralis DAF-12 nuclear receptor; HEK293 ssDAF-12/GRIP1 lit1-tk-luc reporter, luminescence; % of 3 µM dafachronic acid response; activation, % at 6.8 µM; 1% of 370,000 active; AID 652126;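 active = activation above the mean over all tested compounds plus 3 SD, cut at about 0.9% in these data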
SMARCA2 act conf: SMARCA2 activation, confirmation screen | activation, % at 9.1 µM | MG213 cells, MMTV-luciferase with dexamethasone, luminescence, overnight; MG213 cells expressing E1A, Rb sequestered; DMSO wells 0%, reference activator 100% | shares compounds with SMARCA2 act | 30% of 3,500 active | AID 652260;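 active = activation above its plate's cutoff, the mean activation of tested wells plus 3 SD, cut at about 7.9% in these data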
GAL4-VP16 Luc: GAL4-VP16 reporter activation counter-screen. shares compounds with SMARCA2 act. HEK293 GAL4-VP16 pG5luc reporter, luciferase luminescence; scaled: DMSO wells 0%, SAHA wells 100%. activation, % at 9.1 µM. 41% of 3,500 active;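 active = activation above the solvent-only control well mean plus 3 SD, averaged across control plates, cut at about 5.2% in these data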
A number is an active result; n = inactive; x = no result shown.

SMILES | hcDAF-12 act | DAX1 inh-1 | SMARCA2 act | hgDAF-12 ag | DAX1 inh-2 | ssDAF-12 act | SMARCA2 act conf | GAL4-VP16 Luc
c1ccc(CSCc2cn3ccccc3n2)cc1 | n | n | 8.8 | 13 | n | n | n | 7.5
O=C(C(=O)N1CCN(S(=O)(=O)c2cccc(C(F)(F)F)c2)CC1)c1cccc(C(F)(F)F)c1 | n | x | n | n | n | n | x | x
COc1ccc(S[C@]2(C(=O)N3CCCC3)CC(=O)N(c3ccsc3)[C@@H]2c2ccc(OC)cc2)cc1 | n | x | n | n | n | n | x | x
Cc1ccc(C(=O)CCNc2ccc(Br)cc2)o1 | n | n | n | n | n | n | x | x
CCCCNC(=O)OC1CCC12CCC(c1ccccc1)CC2 (configuration not stated) | n | x | n | n | n | n | x | x
Fc1cccc(-c2cc3nc4c(c(NCc5ccco5)n3n2)CCCC4)c1 | n | n | 8.4 | 11 | 4.2 | n | n | 11
Cc1noc(C)c1C(=O)NCCc1ccccc1 | n | n | 9.7 | n | n | n | n | n
CN1CCN(C(=S)NC(=O)/C=C/c2ccccc2Cl)CC1 | n | n | n | n | n | n | x | x
Cc1ccc(CNC(=O)OC(C)(C)C)c(/C=C/S(=O)(=O)NC2CCCC2)c1 | n | x | n | n | n | n | x | x
COc1ccc(NC(=S)NC(=O)c2ccc3c(c2)OCCO3)cc1 | n | n | 11.0 | n | n | n | n | 11.5
COC(=O)c1ccc2nc(-c3ccc(F)cc3)c(Cc3ccccc3C(F)(F)F)n2c1 | n | x | 9.1 | n | n | n | n | n
COc1ccc(/C=N/NC(=S)Nc2cccc(C(=O)O)c2)cc1OC | n | n | n | n | n | n | x | x
COc1ccc(-n2nc3c(N4CCC(C(=O)NCc5cccc(C)c5)CC4)nnc(C)c3c2C)cc1 | n | n | 14.1 | n | n | n | 16.9 | n
O=C(Cn1nnc(-c2ccncc2)n1)Nc1ccc(Oc2ccccc2)cc1 | n | x | n | n | n | n | x | x
COc1ccc(CNS(=O)(=O)c2cc3c(cc2Br)CC(C)N3C(C)=O)cc1 (configuration not stated) | n | x | n | n | n | n | x | x
CCOc1ccc(-c2ccc(SCC(=O)NC3CCCCC3)nn2)cc1 | n | n | 8.5 | n | n | n | n | 8.9
O=C(OCc1cn(Cc2c(F)cccc2F)nn1)N1CCCC1 | n | x | n | n | n | n | x | x
Cc1ccc(OCc2nnc(SCC(=O)c3ccc4ccccc4c3)n2-c2ccc(Cl)cc2)cc1 | n | x | n | n | n | n | x | x
CCCc1nc2ccc(Br)cn2c1Cc1ccccc1 | n | x | n | n | n | n | x | x
Cc1cc(C(=O)Nc2nc3ccc(S(C)(=O)=O)cc3s2)c(C)o1 | n | n | 10.3 | n | n | n | n | 5.8
C/C(=N\NC(=O)c1ccc(F)cc1)c1ccccn1 | n | n | 9.6 | n | n | n | n | n
CCc1cccc(CC)c1NC(=O)C(CC)Sc1nc2ccncc2[nH]1 (configuration not stated) | n | n | 8.3 | n | n | n | n | n
O=C(/C=C/c1ccccc1)Nc1cccc(C(=O)NC2CC2)c1 | n | n | 13 | n | 3.8 | n | n | 6.7
O=C(CSC1=Nc2ccccc2C2=NC(Cc3c[nH]c4ccccc34)C(=O)N12)NC1CCCCC1 (configuration not stated) | n | n | 8.6 | n | n | n | n | n
CCOC(=O)[C@]12CCCC3=C1N(CCC3)C(=O)[C@@H](CC(=O)NCCC(C)C)C2 | n | x | n | n | n | n | x | x
SMILES | hcDAF-12 act | DAX1 inh-1 | SMARCA2 act | hgDAF-12 ag | DAX1 inh-2 | ssDAF-12 act | SMARCA2 act conf | GAL4-VP16 Luc
CN1CCN(C(=S)NC(=O)/C=C/c2ccccc2)CC1 | n | n | 8.3 | n | n | n | n | n
CN(CCC#N)C(=O)COC(=O)c1ccccc1C(=O)c1ccc(Cl)c([N+](=O)[O-])c1 | n | n | 9.5 | n | n | n | n | n
CC1CCCC(C)N1CCCNC(=O)c1ccc2nc(N3CCCCC3)sc2c1 (configuration not stated) | n | n | 18 | n | 3.8 | n | 9.8 | 17
CC(C)=CC(=O)Nc1nnc(-c2ccccc2)s1 | n | n | 16 | n | n | n | n | 7.8
CCOc1ccc(C(=O)/C=C/Nc2ccc(S(=O)(=O)N=C(N)N)cc2)cc1 | n | n | 8.1 | n | n | n | n | n
COc1ccc(C=C2CS(=O)(=O)CC(=Cc3ccc(OC)cc3)C2=O)cc1 | n | n | 14 | n | n | n | n | n
O=C(O)c1[nH]c2ccccc2c1C(c1c(F)cccc1Cl)c1c(C(=O)O)[nH]c2ccccc12 | n | n | n | n | n | n | x | x
O=C(CS(=O)(=O)c1ccc(F)cc1)Nc1nccs1 | n | n | n | n | n | n | x | x
O=C(NCCc1ccccc1)OCc1cn(Cc2cccc(C(F)(F)F)c2)nn1 | n | x | n | n | n | n | x | x
CCN(CC)S(=O)(=O)c1cc(NC(=O)C(C)N(C)CC(=O)Nc2c(C)cccc2C)ccc1C (configuration not stated) | n | n | 9.2 | n | n | n | n | n
O=C(c1cscn1)N1CCC(Oc2cccnc2)CC1 | n | x | n | n | n | n | x | x
COc1ccc(OC)c(C2=Nn3c(nnc3-c3cc(OC)c(OC)c(OC)c3)SC2)c1 | n | n | n | n | n | n | x | x
COc1cccc(/C=C2\CC3(OC(=O)c4ccc(F)cc4)CCCN2C3)c1 (configuration not stated) | n | x | n | n | n | n | x | x
CN(CC(=O)Nc1ccccc1Br)C(=O)c1ccc(-c2ccc(Cl)cc2)o1 | n | n | 8.9 | n | n | n | n | n
O=C(c1ccncc1)N1CCC(Oc2cccnc2)CC1 | n | x | n | n | n | n | x | x
O=C(NC1=NCCS1)c1ccccc1OCc1ccc(F)cc1 | n | n | 10 | n | n | n | n | n
Cc1ccc(S(=O)(=O)N2CCOCC2)cc1C(=O)OCC(=O)NC1CC1 | n | n | 9.3 | n | n | n | n | n
C=CCN1C(=O)[C@H](CC(=O)N2CCOCC2)[C@@]2(C(=O)OCC)CCCC=C12 | n | x | n | n | n | n | x | x
CCOC(=O)C1=CCN(S(=O)(=O)c2ccc(Cl)cc2)C1c1cccc(Cl)c1 (configuration not stated) | n | x | n | n | n | n | x | x
CC(=O)Nc1ccc(C=NNc2nnc(NN=Cc3ccc(NC(C)=O)cc3)c3ccccc23)cc1 | n | n | n | n | n | n | x | x
